Compound activity (PubChem)
DUSP3 inh – VHR1 phosphatase inhibitors, primary screen, biochemical, absorbance, uHTS | 290,000 compounds, 0.52% hits | recombinant VHR phosphatase, pNPP absorbance | Dual specificity protein phosphatase 3 (Homo sapiens), P51452 | inhibition, % at 13.3 µM; in the data active means inhibition above about 50%
Target sequence (P51452 whole entry, looked up): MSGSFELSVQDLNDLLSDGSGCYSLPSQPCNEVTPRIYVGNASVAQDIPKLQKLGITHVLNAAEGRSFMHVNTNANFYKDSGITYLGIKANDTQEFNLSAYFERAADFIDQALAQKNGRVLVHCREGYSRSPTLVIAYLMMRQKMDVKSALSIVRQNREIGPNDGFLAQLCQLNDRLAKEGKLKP
GDH-TPI counter-1 – GDH-TPI coupling enzyme inhibitors, primary screen, artefact control for M. tuberculosis FBA inhibitor project, biochemical, absorbance, full deck; GDH-TPI coupled enzyme counterscreen, NADH absorbance; inhibition, % at 4.8 µM; 360,000 compounds, 1.2% hits
CCHFV vOTU inh – CCHFV vOTU protease inhibitors, primary screen, biochemical, Pep-AMC substrate, fluorescence; 370,000 compounds, 0.55% hits; inhibition, % at 11.5 µM; Crimean-Congo hemorrhagic fever virus L polyprotein viral ovarian tumor (vOTU) protease …
Mtb FBA inh – Mtb FBA enzyme inhibitors, primary screen, biochemical, fluorescence, strain H37Rv | Fructose-bisphosphate aldolase (Mycobacterium tuberculosis (strain ATCC 25618 / H37Rv)), … | purified M. tuberculosis FBA, fluorescence read-out | inhibition, % at 1 µM | 360,000 compounds, 2.3% hits | AID 588726, 2011; in the data active means inhibition above about 27%
Target sequence (P9WQA3 whole entry, looked up): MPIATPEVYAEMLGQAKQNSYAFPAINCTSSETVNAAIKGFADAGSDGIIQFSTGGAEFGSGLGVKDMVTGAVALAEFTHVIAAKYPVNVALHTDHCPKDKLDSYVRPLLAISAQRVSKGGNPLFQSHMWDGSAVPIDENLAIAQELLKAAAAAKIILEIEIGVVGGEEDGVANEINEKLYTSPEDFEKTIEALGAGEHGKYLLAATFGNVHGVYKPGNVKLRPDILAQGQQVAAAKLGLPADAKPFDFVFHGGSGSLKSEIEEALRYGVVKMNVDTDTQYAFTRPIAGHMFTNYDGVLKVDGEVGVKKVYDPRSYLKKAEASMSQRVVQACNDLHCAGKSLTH
RecA splice inh – Mtb RecA intein splicing inhibitors, primary screen, biochemical, fluorescence, HTS | inhibition, % (no concentration beside the values) | cell-free RecA intein splicing | 290,000 compounds, 0.75% hits; in the data active means inhibition above about 30%
3CLpro inhibitor – SARS-CoV 3CLpro protease inhibitors, primary screen, biochemical, quenched FRET; Replicase polyprotein 1ab (Severe acute respiratory syndrome coronavirus), P0C6X7; recombinant SARS-CoV 3CLpro, quenched FRET peptide cleavage; inhibition, % at 6 µM; 290,000 compounds, 0.14% hits; AID 1706, 2009; in the data active means inhibition above about 12%
Mtb FBA inh conf – M. tuberculosis aldolase blockers, biochemical, fluorescence, strain H37Rv, confirmation; inhibition, % at 1 µM; shares compounds with Mtb FBA inh; 5,600 compounds, 78% hits; AID 651616, 2012; purified M. tuberculosis FBA, fluorescence read-out; in the data active means inhibition above about 27%
GDH-TPI counter-2 – GDH-TPI coupling enzyme inhibitors, artefact control for M. tuberculosis FBA inhibitor project, biochemical, fluorescence, high throughput; shares compounds with Mtb FBA inh; GDH-TPI coupled enzyme counterscreen; inhibition, % at 1 µM; 5,600 compounds, 81% hits; AID 652141, 2013; in the data active means inhibition above about 10%
A number is an active result. The list is not random: actives were taken first. Their share in the collection is about 4.7%. Unless noted, no stated cut-off is given here; in the data, active means inhibition above about 30%; inactive means the rest.

Screening CSc1ncccc1C(=O)OCC(=O)c1[nH]c(C)c(C(C)=O)c1C returned GDH-TPI counter-1 inactive, CCHFV vOTU inh inactive and Mtb FBA inh inactive.
`COc1ccccc1-n1nnnc1SCC(=O)NCC1CCCO1` (stereo unspecified) gave GDH-TPI counter-1 inactive, CCHFV vOTU inh inactive, Mtb FBA inh inactive and RecA splice inh inactive.
`CCCCN(CC)CCNC(=O)c1cc2c(=O)n(C)c3ccccc3c2s1` gave DUSP3 inh inactive, GDH-TPI counter-1 inactive, CCHFV vOTU inh inactive, Mtb FBA inh 49.4, RecA splice inh inactive, 3CLpro inhibitor inactive, Mtb FBA inh conf 180.9 and GDH-TPI counter-2 144.4.
Cc1ccc(NC(=O)CSC(C)C(=O)OCc2cc(=O)oc3cc(O)ccc23)cc1 (stereo unspecified) was read as GDH-TPI counter-1 inactive, CCHFV vOTU inh inactive, Mtb FBA inh 41, Mtb FBA inh conf active and GDH-TPI counter-2 active.
Screening Cc1ccc(C(=O)N2CCc3ccccc32)cc1 returned DUSP3 inh inactive, GDH-TPI counter-1 inactive, CCHFV vOTU inh inactive, Mtb FBA inh inactive, RecA splice inh inactive and 3CLpro inhibitor inactive.
`c1ccc(-c2nc3ccccc3o2)nc1` gave DUSP3 inh inactive, GDH-TPI counter-1 inactive, CCHFV vOTU inh inactive, Mtb FBA inh 29, RecA splice inh inactive, 3CLpro inhibitor inactive, Mtb FBA inh conf inactive and GDH-TPI counter-2 inactive.
For CCOc1ccc2nc(NCCNC(=O)CC)c(C#N)cc2c1 the results were DUSP3 inh inactive, GDH-TPI counter-1 inactive, CCHFV vOTU inh inactive, Mtb FBA inh 43.2, RecA splice inh inactive, 3CLpro inhibitor inactive, Mtb FBA inh conf 104.6 and GDH-TPI counter-2 114.4.
CCOc1cc(/C=N/NC(=O)COc2ccc(C)cc2)ccc1OC(=O)c1cccs1 was read as DUSP3 inh inactive, GDH-TPI counter-1 inactive, CCHFV vOTU inh inactive, Mtb FBA inh inactive, RecA splice inh inactive and 3CLpro inhibitor inactive.
`CCN(C(=O)CSc1nccc(=O)[nH]1)c1cccc2ccccc12` gave GDH-TPI counter-1 inactive, CCHFV vOTU inh inactive and Mtb FBA inh inactive.
For c1ccc(SCc2cn3cccnc3n2)nc1 the results were DUSP3 inh inactive, GDH-TPI counter-1 inactive, CCHFV vOTU inh inactive, Mtb FBA inh 74, RecA splice inh inactive, 3CLpro inhibitor inactive, Mtb FBA inh conf 65 and GDH-TPI counter-2 39.
`Cc1cc(C(=O)OCC(=O)Nc2ccccc2C(F)(F)F)on1` gave GDH-TPI counter-1 inactive, CCHFV vOTU inh inactive and Mtb FBA inh inactive.
`COc1ccccc1NC(=O)OC1CC2CC1[C@H]1CCCCN1[C@H]2C` (stereo partly specified) gave CCHFV vOTU inh inactive.
CCOC(=O)CC1(C)NC(=O)c2c(C)sc(C(=O)OCC)c2N1 (stereo unspecified) was read as DUSP3 inh inactive, GDH-TPI counter-1 inactive, CCHFV vOTU inh inactive, Mtb FBA inh 55, RecA splice inh inactive, 3CLpro inhibitor inactive, Mtb FBA inh conf inactive and GDH-TPI counter-2 inactive.
For CCCCN(CC)CCNC(=O)c1cc2c(-c3ccccc3F)nn(C)c2s1 the results were DUSP3 inh inactive, GDH-TPI counter-1 inactive, CCHFV vOTU inh inactive, Mtb FBA inh 45.8, RecA splice inh inactive, 3CLpro inhibitor inactive, Mtb FBA inh conf 46.8 and GDH-TPI counter-2 35.4.
COc1ccc(C2C(C#N)=C(N)Oc3c2c(-c2ccccc2)nn3-c2ccccc2)c(OC)c1OC (stereo unspecified) was read as DUSP3 inh inactive, GDH-TPI counter-1 inactive, CCHFV vOTU inh inactive, Mtb FBA inh inactive, RecA splice inh inactive and 3CLpro inhibitor inactive.
For CCOC(=O)CCc1c(C)n(CC)c2cc(-c3ccccc3OC)nn2c1=O the results were DUSP3 inh inactive, GDH-TPI counter-1 inactive, CCHFV vOTU inh inactive, Mtb FBA inh 66.5, RecA splice inh inactive, 3CLpro inhibitor inactive, Mtb FBA inh conf active and GDH-TPI counter-2 active.
Screening O=C(N/N=C/c1ccc2cccc(OCc3ccccc3)c2n1)c1ccc(Br)cc1 returned DUSP3 inh inactive, GDH-TPI counter-1 inactive, CCHFV vOTU inh inactive, Mtb FBA inh inactive, RecA splice inh inactive and 3CLpro inhibitor inactive.
`CCOC(=O)C1=CCN(S(=O)(=O)c2ccc(C)cc2)C1c1cccc(Cl)c1` (stereo unspecified) gave CCHFV vOTU inh inactive and Mtb FBA inh inactive.
`Cc1ccc(-n2ccc(=O)c(C(=O)Nc3ccc(S(=O)(=O)Nc4onc(C)c4C)cc3)n2)cc1` gave DUSP3 inh inactive, GDH-TPI counter-1 inactive, CCHFV vOTU inh inactive, Mtb FBA inh inactive, RecA splice inh inactive and 3CLpro inhibitor inactive.
O=C(COC(=O)c1ccccc1NCCO)Nc1cccc(S(=O)(=O)NC2=NCCCCC2)c1 was read as GDH-TPI counter-1 inactive, CCHFV vOTU inh inactive, Mtb FBA inh 53.2, RecA splice inh inactive, Mtb FBA inh conf inactive and GDH-TPI counter-2 inactive.
For CCN(CC)c1ccc(C(=O)OCc2cc(=O)oc3cc(O)ccc23)cc1 the results were DUSP3 inh inactive, GDH-TPI counter-1 32, CCHFV vOTU inh inactive, Mtb FBA inh 72, RecA splice inh inactive, 3CLpro inhibitor inactive, Mtb FBA inh conf inactive and GDH-TPI counter-2 inactive.
For COc1ccc(OC)c(/C=N/NC(=O)CCc2ccc(O)c(O)c2)c1 the results were DUSP3 inh inactive, GDH-TPI counter-1 inactive, CCHFV vOTU inh inactive, Mtb FBA inh 43, RecA splice inh inactive, 3CLpro inhibitor inactive, Mtb FBA inh conf 127 and GDH-TPI counter-2 99.
`CCCc1nc2oc3c(NCCOCCO)ncnc3c2c2c1COC(C)(C)C2` gave DUSP3 inh inactive, GDH-TPI counter-1 inactive, CCHFV vOTU inh inactive, Mtb FBA inh 82, RecA splice inh inactive, 3CLpro inhibitor inactive, Mtb FBA inh conf 96 and GDH-TPI counter-2 60.
Screening CCOC(=O)CSc1nc(N)cc(=O)[nH]1 returned DUSP3 inh inactive, GDH-TPI counter-1 inactive, CCHFV vOTU inh inactive, Mtb FBA inh inactive, RecA splice inh inactive and 3CLpro inhibitor inactive.
`Clc1ccc(-c2ccc(/C=N/Nc3nncc(-c4ccccc4)n3)o2)cc1` gave DUSP3 inh inactive, GDH-TPI counter-1 inactive, CCHFV vOTU inh inactive, Mtb FBA inh inactive, RecA splice inh inactive and 3CLpro inhibitor inactive.
`CC(=O)NCCn1c(SCc2ccc(C)cc2C)nc2ccccc2c1=O` gave DUSP3 inh inactive, GDH-TPI counter-1 inactive, CCHFV vOTU inh inactive, Mtb FBA inh inactive, RecA splice inh inactive and 3CLpro inhibitor inactive.
For CCN(CC)c1ccc(/C=N/NC(=O)c2nnn(-c3nonc3N)c2CN(C)C2CCCCC2)cc1 the results were GDH-TPI counter-1 inactive, CCHFV vOTU inh inactive and Mtb FBA inh inactive.
